An excerpt weighted towards active compounds, which were near 9.2% of everything screened.
HTT ATP protect – protects HTT-Q103 PC12 cells, measured by ATP; PC12 HTT-Q103 induced, cytoprotection, ATP luminescence, 40 h; Potency, µM (top dose mostly 56.4 µM), hits mostly activators; hit rate 0.14% among 230,000; AID 1471; active = well fitted curve in the direction sought with a large enough effect; inconclusive = small, poorly fitted or top-dose-only effect, or another doubt; inactive = no such curve, though single readings can be large; an effect the other way counts as inactive or inconclusive; also: nearly all actives have a fitted effect of over 45% in size
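ATP quantification (ATPlite) reports survival of PC12 cells in which tebufenozide, 100 nM final, switches on Htt exon 1 with 103 glutamines linked to GFP; compounds are titrated.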
HttQ103 aggreg – mutant huntingtin aggregation inhibition | PC12 HttQ103-GFP aggregates, Acumen cytometry, 40 h | Potency, µM (series often up to 46.1 µM), most hits filed as inhibitors | hit rate 1.1% among 220,000; active = well fitted curve in the direction sought with a large enough effect; inconclusive = small, poorly fitted or top-dose-only effect, or another doubt; inactive = no such curve, though single readings can be large; an effect the other way counts as inactive or inconclusive; also: nearly all actives have a fitted effect of over 60% in size
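Steps: seed 1500 PC12 HTTQ103-GFP cells/well; add tebufenozide, 100 nM final; add compound titration; add ATPLite reagent; quantify GFP aggregates by laser scanning cytometry.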
HPGD block – inhibitors of human 15-hydroxyprostaglandin dehydrogenase (HPGD); hit rate 4.3% among 150,000; Potency, µM, most hits filed as inhibitors; P15428; AID 894; purified HPGD, NADH fluorescence kinetic, PGE2 substrate
Target sequence (P15428 whole entry, looked up): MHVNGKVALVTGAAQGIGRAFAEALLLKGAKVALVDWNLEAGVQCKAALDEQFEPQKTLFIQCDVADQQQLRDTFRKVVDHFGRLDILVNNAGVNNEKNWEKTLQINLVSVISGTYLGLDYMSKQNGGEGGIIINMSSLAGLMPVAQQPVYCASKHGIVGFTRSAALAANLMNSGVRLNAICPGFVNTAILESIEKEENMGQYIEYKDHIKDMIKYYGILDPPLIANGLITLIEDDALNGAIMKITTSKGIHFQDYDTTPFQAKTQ
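NADH formation kinetics: reaction with 30 uM PGE2 and 1 mM NAD+ (final), 20 nM enzyme, Tris-HCl pH 8 with Tween 20, after 15 min compound preincubation at room temperature. Fluorescence change, last versus first of five reads.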
JMJD2E inh – blocks human JMJD2E demethylase activity | B2RXH2 | JMJD2E catalytic domain, FDH-coupled NADH fluorescence (FDH is formaldehyde dehydrogenase) | Potency, µM (titrated, usually from 57.1 µM), hits mostly inhibitors | hit rate 1.6% among 230,000 | AID 2147; also: nearly all actives have a fitted effect of over 50% in size
LMNA splice mod – LMNA splicing modulation | HeLa LMNA splicing GFP/RFP minigene ratio, 48 h | Potency, µM (titrated, usually from 46.1 µM), usual class: inhibitors | hit rate 0.01% among 200,000; active = well fitted inhibition curve with a large enough effect in the signal ratio, with a control signal flat, not every such curve was filed as active; inconclusive = small, poorly fitted or top-dose-only effect, or effect the other way, or a change in a side signal; the % refers to the signal ratio
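Read-out is the ratio of GFP to DsRed2 object intensity, acquired by 488 nm laser-scanning cytometry on HeLa lamin A-EGFP minigene reporter cells. Compound incubation 48 hrs at 37 °C in Opti-MEM with 2% FBS; DMSO 0.5% final.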
ALDH1A1 inh – blocks purified human ALDH1A1 activity | P00352 | Purified ALDH1A1, NADH fluorescence, propionaldehyde substrate | Potency, µM (doses to about 75.3 µM), actives largely listed as inhibitors | hit rate 7.3% among 220,000
Target sequence (P00352 whole entry, looked up): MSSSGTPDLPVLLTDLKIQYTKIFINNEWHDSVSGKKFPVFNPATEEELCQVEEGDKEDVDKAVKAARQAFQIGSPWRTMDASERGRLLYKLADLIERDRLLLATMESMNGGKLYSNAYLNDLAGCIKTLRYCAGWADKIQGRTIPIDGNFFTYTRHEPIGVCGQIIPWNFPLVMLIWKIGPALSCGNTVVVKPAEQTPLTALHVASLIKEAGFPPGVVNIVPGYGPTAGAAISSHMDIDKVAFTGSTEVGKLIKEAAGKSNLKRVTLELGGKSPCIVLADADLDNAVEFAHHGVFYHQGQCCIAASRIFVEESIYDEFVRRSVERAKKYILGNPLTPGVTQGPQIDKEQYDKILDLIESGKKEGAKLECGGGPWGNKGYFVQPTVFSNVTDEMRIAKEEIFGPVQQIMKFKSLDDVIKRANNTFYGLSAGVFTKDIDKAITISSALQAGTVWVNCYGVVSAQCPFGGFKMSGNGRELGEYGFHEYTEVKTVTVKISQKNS
Large screens that a line does not name were inactive. Unless noted, calls follow the shape of the dose curve; as a rule, active = well fitted inhibition curve with a large enough effect (not every such curve was filed as active); inconclusive = small, poorly fitted or top-dose-only effect, or another doubt; inactive = no such curve, though single readings can be large or run the other way.

CC(NC(=O)CN(C)Cc1cccs1)c1ccccc1 (configuration not stated)	none (no result: HPGD block, LMNA splice mod)
Cc1ccc(S(=O)(=O)CCC(=O)c2ccc(O)cc2O)cc1	LMNA splice mod inconclusive, ALDH1A1 inh 0.28µM
Nc1scc2c(C(=O)N/N=C/c3ccc(Cl)cc3)nn(-c3ccccc3)c(=O)c12	HTT ATP protect inconclusive, HPGD block 14µM, ALDH1A1 inh 10µM
COC(=O)CSc1nc2ccc(NC(=O)CSc3nnnn3Cc3ccccc3)cc2s1	HPGD block inconclusive, ALDH1A1 inh 4.47µM
Cc1ccccc1N1CCN(C(=S)c2ccc([N+](=O)[O-])cc2)CC1	HPGD block inconclusive, LMNA splice mod inconclusive, ALDH1A1 inh inconclusive
COc1ccc(N2CSC3=C(C#N)C(c4cc(OC)ccc4OC)CC(=O)N3C2)c(OC)c1 (configuration not stated)	HPGD block 7.94µM, ALDH1A1 inh 8.91µM
O=C(Cc1ccccc1)Nc1ccc2c(c1)CCC2	none (no result: HPGD block, LMNA splice mod)
CCN(CC)CCCCCOc1ccccc1OC	ALDH1A1 inh 0.0282µM
NNC(=O)c1sc(-c2ccccc2)cc1N	JMJD2E inh inconclusive, ALDH1A1 inh 28.2µM (no result: HPGD block)
O=S(Cc1cc(Sc2ccccc2)nc(-c2ccccc2)n1)c1ccccc1 (configuration not stated)	HttQ103 aggreg inconclusive, LMNA splice mod inconclusive
Fc1cccc(/C=C2\CCCC3=C2NC(=S)NC3c2cccc(F)c2)c1 (configuration not stated)	ALDH1A1 inh 0.79µM (no result: HPGD block, LMNA splice mod)
Cc1nn(-c2ccc(N3CCCC3)nn2)c(C)c1CCC(=O)NCc1ccc(OC(C)C)cc1	none (no result: HTT ATP protect, HttQ103 aggreg, HPGD block, JMJD2E inh, ALDH1A1 inh)
Cc1nnc(Sc2cc(C(=O)NC3CC3)c3ccccc3n2)s1	none (no result: HPGD block, LMNA splice mod, ALDH1A1 inh)
CCCc1cc(=O)oc2c(CN3CCCC3)c(O)ccc12	HPGD block inconclusive, JMJD2E inh inconclusive, ALDH1A1 inh inconclusive
COc1cc(/C=C2/C(=O)NN(c3ccc(Cl)cc3)C2=O)ccc1OC(=O)c1ccco1	HPGD block 7.9µM, ALDH1A1 inh inconclusive (no result: HTT ATP protect)
Cn1cccc1-c1cc(C(=O)N2CCc3c([nH]c4ccccc34)C2c2ccccn2)[nH]n1 (configuration not stated)	ALDH1A1 inh 12.6µM (no result: HPGD block, LMNA splice mod)
O=C(O)c1cnc(-c2ccccc2)nc1Sc1ccccc1Cl	HPGD block 14µM
CC1(C)CC(=O)C(C=Nc2ccc3cn[nH]c3c2)=C(O)C1	ALDH1A1 inh 14µM
COC(=O)CCC(=O)OC1(C)C(=O)C2=CN(C3CC3)C(c3ccc(OC)cc3)=CC2=C(Br)C1=O (configuration not stated)	JMJD2E inh inconclusive, ALDH1A1 inh inconclusive (no result: HttQ103 aggreg)
O=c1[nH]c(C2CCCN(S(=O)(=O)c3ccc(F)cc3)C2)nc2c1nnn2Cc1ccccc1 (configuration not stated)	HPGD block 13µM, ALDH1A1 inh 14µM
Cc1ccc(Cl)cc1N1CCN(C(=O)Cn2cnc3nc4c(cc3c2=O)CCCC4)CC1	none (no result: HTT ATP protect, HttQ103 aggreg, HPGD block, JMJD2E inh, ALDH1A1 inh)
O=C(NC1CCCCC1)C(=S)N1CCOCC1	ALDH1A1 inh 24µM (no result: HPGD block, LMNA splice mod)
Cc1ccc(CNC(=O)CCS(=O)(=O)c2ccc(Cl)cc2)cc1	none (no result: HPGD block)
Cn1cc(S(=O)(=O)N2CCCCC2)cc1C(=O)Nc1cccc(C#N)c1	none (no result: HTT ATP protect, HttQ103 aggreg, HPGD block, JMJD2E inh, ALDH1A1 inh)
C=CCN(CC=C)C(=S)NC(=O)c1ccc(OC)cc1	LMNA splice mod inconclusive, ALDH1A1 inh 15µM (no result: HTT ATP protect, HttQ103 aggreg, HPGD block)
COC(=O)c1c(NC(=O)CSc2nnc3ccccn23)sc2c1CCC2	JMJD2E inh inconclusive, LMNA splice mod inconclusive
COc1cccc(NC(=O)Cc2nc(-c3ccccc3)sc2-c2ccc(C)cc2)c1	HPGD block inconclusive, LMNA splice mod inconclusive, ALDH1A1 inh 25.1µM (no result: HTT ATP protect)
C[C@H](C(=O)c1ccccc1)[C@@H](c1ccccc1)N1CCOCC1	none (no result: HttQ103 aggreg, HPGD block, JMJD2E inh, LMNA splice mod, ALDH1A1 inh)
O=C(NCc1ccco1)c1cc2sccc2n1Cc1ccccc1	HttQ103 aggreg inconclusive, HPGD block 15.8µM, JMJD2E inh inconclusive, LMNA splice mod inconclusive, ALDH1A1 inh inconclusive
O=c1cc(/C=C/c2ccccc2)oc2ccccc12	HPGD block inconclusive, JMJD2E inh inconclusive, ALDH1A1 inh inconclusive
CC(=O)NC(C)C(=O)OCC(=O)Nc1ccc(Br)cc1 (configuration not stated)	ALDH1A1 inh inconclusive
N#CCCC(CCC#N)C1=NCCc2ccccc21	none (no result: HPGD block, LMNA splice mod, ALDH1A1 inh)
CCN(CC)c1ccc2c(c1)oc(=O)c1c(Cl)cc(=O)oc12	HttQ103 aggreg 12.6µM, HPGD block 5.62µM, LMNA splice mod inconclusive, ALDH1A1 inh 2.24µM
COC(=O)c1cc(CSc2nnc(NC3CCCCC3)s2)oc1C	HttQ103 aggreg 28µM, LMNA splice mod inconclusive, ALDH1A1 inh inconclusive
CCOC(=O)c1c(-c2ccc(C)cc2)csc1NC(=O)CCN1CCOCC1	JMJD2E inh 32µM, ALDH1A1 inh inconclusive
CC1=C(C(=O)OC(C)C)C(c2cccc([N+](=O)[O-])c2)n2c(cc(=O)[nH]c2=S)N1 (configuration not stated)	HPGD block 28µM, LMNA splice mod inconclusive (no result: HTT ATP protect)
COc1ccccc1N1CCN(C(=O)CSc2nnc(NC(=O)C(C)C)s2)CC1	JMJD2E inh inconclusive, LMNA splice mod inconclusive, ALDH1A1 inh 8.9µM (no result: HPGD block)
COc1ccc(-n2nnnc2SCC(=O)N2CCN(C(=O)c3ccco3)CC2)cc1OC	ALDH1A1 inh 32µM (no result: HPGD block, LMNA splice mod)
O=C(Nc1nc(COc2ccccc2)cs1)C12CC3CC(CC(C3)C1)C2	HttQ103 aggreg 11µM
CC(C)(C)c1ccc(C(=O)C=[N+]=[N-])cc1	HttQ103 aggreg inconclusive, ALDH1A1 inh 6.31µM
COc1ccc(OCC(=O)NNC(=O)C(=O)Nc2ccc(C)cc2)cc1	none (no result: HTT ATP protect)
N#Cc1c(N)n[nH]c1-c1cc2c([nH]1)CCCC2	HttQ103 aggreg inconclusive, JMJD2E inh inconclusive
COc1ccc(OCCNC(=O)c2ccccc2OCC(=O)N2CCCCC2)cc1	LMNA splice mod inconclusive, ALDH1A1 inh 3.5µM
Cc1cccc(N2C(=O)CSC23C(=O)N(CC(=O)NCc2ccccc2Cl)c2ccccc23)c1 (configuration not stated)	none (no result: HTT ATP protect, HttQ103 aggreg, HPGD block, JMJD2E inh, ALDH1A1 inh)
COc1ccccc1NC(=O)CN(Cc1ccco1)C(=O)c1ccc(Cl)nc1	ALDH1A1 inh 15.8µM (no result: HPGD block)
CCc1[nH]nc2c1C(C(C)C)C(C#N)=C(N)O2 (configuration not stated)	HttQ103 aggreg 11µM, LMNA splice mod inconclusive, ALDH1A1 inh inconclusive
COCc1[nH]nc2c1C(c1cccc(OC)c1)C(C#N)=C(N)O2 (configuration not stated)	ALDH1A1 inh 28.2µM
CCn1c(C)nc2cc(C(=O)N/N=C/c3ccc(O)c(O)c3O)ccc21	ALDH1A1 inh 1.4µM (no result: HPGD block, LMNA splice mod)

Bioassay records deposited in PubChem BioAssay by National Center for Advancing Translational Sciences (NCATS).
